Assay results: PubChem BioAssay (EPA / NIEHS)
Values joined by “and” are separate entries in the source; they are usually repeats but may differ in a detail not shown here. Equal values may be shown once. Inconclusive results are not listed. Some compounds were tested as several samples or in several runs, with calls that do not always agree. Active and inactive are the calls of the source. The calls were made as follows, unless noted: active = hit-call score of the fitted dose curve at least 0.9, where 1 is the maximum; inconclusive = response in the unintended direction; inactive = score below 0.9.

Experiments:
[1] = molecular target: Estrogen receptor beta (Homo sapiens) (UniProt Q92731); assay: OT_ER_ERbERb_1440: Odyssey Thera (OT) 24-hour HEK293T Protein-Complementation Assay for Estrogen Receptor-beta/-beta Homodimer (AID 2283380);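 also: fluorescence gain from ER beta LBD homodimer complementation read by laser scanning cytometry; scored as signal increase over DMSO baseline for both agonists and antagonists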
Summary of the method: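 Fluorescence increase, nuclear for agonists or whole-cell for antagonists, relative to DMSO vehicle, quantified by laser scanning cytometer after fixation and Draq5 staining. Readout from 24 h treatment of HEK293T cells carrying complementation-paired ER beta LBD (aa 310-547).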

[2] = molecular target: Estrogen receptor (Homo sapiens) (UniProt P03372); assay: OT_ERa_GFPERaERE_0480: Odyssey Thera (OT) 8-hour HeLa Transcription Induction Assay for Estrogen Receptor (AID 2283381; active = hit-call score of the fitted dose curve at least 0.9, where 1 is the maximum; inactive = score below 0.9)
Summary of the method: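 Fluorescent reporter signal, imaged by microscopy and scored with image-analysis algorithms, was taken 8 h after chemical dosing of HeLa cells; activity was fitted upward relative to DMSO.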

[3] = molecular target: Estrogen receptor (Homo sapiens) (UniProt P03372); assay: OT_ERa_GFPERaERE_0120: Odyssey Thera (OT) 2-hour HeLa Transcription Induction Assay for Estrogen Receptor (AID 2283382)
Summary of the method: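 HeLa, 384-well, 2 h chemical exposure; GFP reporter induction (ERE), fluorescence microscopy; high content image analysis; positive fitting direction vs DMSO.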

[4] = molecular target: Bile acid receptor (Homo sapiens) (UniProt Q96RI1); assay: OT_FXR_FXRSRC1_0480: Odyssey Thera (OT) 8-hour HEK293T Protein-Complementation Assay for Farnesoid X receptor/SRC-1 Co-activator (AID 2283383)
Summary of the method: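 Human kidney HEK293T cells carried FXR/SRC-1 fragment-complementation constructs. Compounds were added and incubated 8 h. Reporter reassembly upon receptor–co-activator interaction was then quantified by fluorescence, with curves fitted in the positive direction relative to DMSO.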

[5] = molecular target: Bile acid receptor (Homo sapiens) (UniProt Q96RI1); assay: OT_FXR_FXRSRC1_1440: Odyssey Thera (OT) 24-hour HEK293T Protein-Complementation Assay for Farnesoid X receptor/SRC-1 Co-activator (AID 2283384)
Summary of the method: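 Compounds are applied to human kidney HEK293T cells expressing bait and prey fused to reporter protein fragments; after 24 h, reconstituted reporter fluorescence is measured. Activity is fitted as signal gain over DMSO.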

[6] = molecular target: Retinoic acid receptor RXR-alpha (Homo sapiens) (UniProt P19793); assay: OT_NURR1_NURR1RXRa_0480: Odyssey Thera (OT) 8-hour HEK293T Protein Complementation Assay for Nurr1/retinoid X receptor (RXR) (AID 2283385)
Summary of the method: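 8 h compound exposure, HEK293T; Nurr1/RXRα fragment complementation; fluorescence intensity; positive fitting direction vs DMSO baseline.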

[7] = molecular target: Retinoic acid receptor RXR-alpha (Homo sapiens) (UniProt P19793); assay: OT_NURR1_NURR1RXRa_1440: Odyssey Thera (OT) 24-hour HEK293T Protein Complementation Assay for Nurr1/retinoid X receptor (RXR) (AID 2283386)
Summary of the method: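 Interaction of Nurr1 with RXRα brings fused reporter fragments together in human HEK293T cells, restoring a functional reporter. Fluorescence intensity is measured 24 h after chemical treatment, and values are analysed in the positive direction against DMSO.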

[8] = molecular target: Peroxisome proliferator-activated receptor gamma (Homo sapiens) (UniProt P37231); assay: OT_PPARg_PPARgSRC1_0480: Odyssey Thera (OT) 8-hour Protein-Complementation Assay for Peroxisome Proliferator-activated Receptor Gamma / SRC-1 Co-activator (AID 2283387);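 also: nuclear to cytoplasmic split Venus YFP fluorescence ratio reporting PPARg SRC-1 interaction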
Summary of the method: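 Read-out: 488 nm N/C fluorescence ratio from complemented Venus YFP fragments, ≥350 cells per image, gain-of-signal fitted against DMSO baseline. Fusions of PPARg/SRC-1 with IFP1/IFP2 expressed transiently in HEK293T; compounds applied 8 h.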

[9] = CEETOX_H295R_11DCORT: CeeTox H295R High-throughput Steroidogenesis Assay for 11-Deoxycortisol (11DCORT) (AID 2283432; active = hit-call score of the fitted dose curve at least 0.9, where 1 is the maximum; inactive = score below 0.9); conditions: actives raise or lower the signal
Summary of the method: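 H295R cells; 10 uM forskolin prestim 48 h; compound in 0.1% DMSO 48 h; media extracted with MTBE; 11-deoxycortisol by LC-MS/MS, 7-point standard curve; gain/loss vs DMSO baseline; viability by MTT in same wells.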

[10] = CEETOX_H295R_OHPREG: CeeTox H295R High-throughput Steroidogenesis Assay for OH-Pregnenolone (OHPREG) (AID 2283434; active = hit-call score of the fitted dose curve at least 0.9, where 1 is the maximum; inactive = score below 0.9); conditions: actives raise or lower the signal
Summary of the method: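 Hormone levels in spent medium were measured by tandem mass spectrometry following liquid-liquid extraction. Cells (H295R) had been forskolin-stimulated (10 uM, 48 h) before a 48 h chemical exposure at 0.1% DMSO, with activity fitted in both directions against DMSO.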

[11] = molecular target: human Dopamine Transporter (DAT), SLC6A3 (gene 6531) (UniProt Q01959); assay: NVS_TR_hDAT: NovaScreen (NVS) Transporter Assay for human Dopamine Transporter (DAT) (AID 2283374);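 also: activity means loss of bound radioligand signal relative to DMSO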
Summary of the method: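 Test chemicals were first screened in duplicate at 25 uM, with actives retested as concentration series. Displacement of a specific radioligand from cell-free human dopamine transporter was measured after 1 h by filtration and scintillation counting.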

[12] = molecular target: Peroxisome proliferator-activated receptor gamma (Homo sapiens) (UniProt P37231); assay: OT_PPARg_PPARgSRC1_1440: Odyssey Thera (OT) 24-hour Protein-Complementation Assay for Peroxisome Proliferator-activated Receptor Gamma/ SRC-1 Co-activator (AID 2283388);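 also: nuclear to cytoplasmic ratio of reconstituted Venus YFP fluorescence in fixed imaged cells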
Summary of the method: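 Protein-fragment complementation between PPARg and coactivator SRC-1 was measured by fluorescence imaging in transiently transfected HEK293T cells after 24 h treatment. Signal was quantified as N/C ratio in the 488 nm channel, with DMSO as negative control.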

[13] = molecular target: Agonist Androgen Response Element (ARE), AR (gene 367) (UniProt P10275); assay: OT_AR_ARELUC_AG_1440: Odyssey Thera (OT) 24-hour CHO-K1 Luciferase Assay for Agonist Androgen Response Element (ARE) (AID 2283379)
Summary of the method: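 Agonist mode, 24 h exposure in CHO-K1 ARE-luciferase cells; values reflect luminescence induction over vehicle.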

Chain of Peroxisome proliferator-activated receptor gamma (Homo sapiens) (P37231 whole entry, looked up, the tested form may be a part): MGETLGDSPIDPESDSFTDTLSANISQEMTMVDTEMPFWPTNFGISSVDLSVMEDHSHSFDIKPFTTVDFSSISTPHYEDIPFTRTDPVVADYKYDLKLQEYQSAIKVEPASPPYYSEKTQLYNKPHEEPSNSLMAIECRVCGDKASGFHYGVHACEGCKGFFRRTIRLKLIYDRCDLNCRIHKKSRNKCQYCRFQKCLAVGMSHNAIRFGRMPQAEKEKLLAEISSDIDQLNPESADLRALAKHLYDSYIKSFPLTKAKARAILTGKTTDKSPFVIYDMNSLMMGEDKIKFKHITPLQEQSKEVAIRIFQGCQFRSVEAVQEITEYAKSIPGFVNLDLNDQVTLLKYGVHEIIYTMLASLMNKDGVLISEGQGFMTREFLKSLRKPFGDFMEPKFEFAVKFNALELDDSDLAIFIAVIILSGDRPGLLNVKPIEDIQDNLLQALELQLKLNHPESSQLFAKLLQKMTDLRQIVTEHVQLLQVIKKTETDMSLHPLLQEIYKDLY
Chain of Estrogen receptor (Homo sapiens) (P03372 whole entry, looked up): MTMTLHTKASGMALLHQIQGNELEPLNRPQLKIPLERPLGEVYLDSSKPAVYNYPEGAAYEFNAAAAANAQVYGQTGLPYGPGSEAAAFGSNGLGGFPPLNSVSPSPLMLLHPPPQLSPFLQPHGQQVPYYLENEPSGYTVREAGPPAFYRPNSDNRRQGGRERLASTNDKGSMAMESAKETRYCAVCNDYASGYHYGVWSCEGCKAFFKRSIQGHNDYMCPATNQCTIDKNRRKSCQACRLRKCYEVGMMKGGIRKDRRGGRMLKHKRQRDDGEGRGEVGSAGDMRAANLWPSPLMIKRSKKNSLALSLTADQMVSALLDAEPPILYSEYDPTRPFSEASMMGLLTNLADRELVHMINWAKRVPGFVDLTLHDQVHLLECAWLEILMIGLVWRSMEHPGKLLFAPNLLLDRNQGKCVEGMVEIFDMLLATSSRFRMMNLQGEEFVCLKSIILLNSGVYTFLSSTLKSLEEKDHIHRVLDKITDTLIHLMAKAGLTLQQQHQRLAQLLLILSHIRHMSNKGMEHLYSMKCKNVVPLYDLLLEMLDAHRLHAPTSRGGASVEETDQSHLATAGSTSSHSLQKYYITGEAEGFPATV
Chain of Bile acid receptor (Homo sapiens) (Q96RI1 whole entry, looked up, the tested form may be a part): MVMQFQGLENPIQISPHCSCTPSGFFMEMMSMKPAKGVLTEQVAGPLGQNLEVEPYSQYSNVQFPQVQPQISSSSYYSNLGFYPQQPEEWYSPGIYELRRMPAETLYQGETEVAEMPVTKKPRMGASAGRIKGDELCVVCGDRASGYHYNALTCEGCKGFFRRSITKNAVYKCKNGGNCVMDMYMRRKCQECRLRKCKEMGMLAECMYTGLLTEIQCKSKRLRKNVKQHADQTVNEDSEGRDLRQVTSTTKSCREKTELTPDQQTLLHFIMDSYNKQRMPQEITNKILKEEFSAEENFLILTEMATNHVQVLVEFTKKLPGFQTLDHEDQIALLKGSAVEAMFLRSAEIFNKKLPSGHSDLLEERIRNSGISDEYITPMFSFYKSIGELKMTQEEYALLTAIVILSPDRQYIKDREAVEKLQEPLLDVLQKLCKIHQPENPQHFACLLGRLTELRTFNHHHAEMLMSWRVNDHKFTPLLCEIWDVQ
Chain of human Dopamine Transporter (DAT), SLC6A3 (gene 6531) (Q01959 whole entry, looked up): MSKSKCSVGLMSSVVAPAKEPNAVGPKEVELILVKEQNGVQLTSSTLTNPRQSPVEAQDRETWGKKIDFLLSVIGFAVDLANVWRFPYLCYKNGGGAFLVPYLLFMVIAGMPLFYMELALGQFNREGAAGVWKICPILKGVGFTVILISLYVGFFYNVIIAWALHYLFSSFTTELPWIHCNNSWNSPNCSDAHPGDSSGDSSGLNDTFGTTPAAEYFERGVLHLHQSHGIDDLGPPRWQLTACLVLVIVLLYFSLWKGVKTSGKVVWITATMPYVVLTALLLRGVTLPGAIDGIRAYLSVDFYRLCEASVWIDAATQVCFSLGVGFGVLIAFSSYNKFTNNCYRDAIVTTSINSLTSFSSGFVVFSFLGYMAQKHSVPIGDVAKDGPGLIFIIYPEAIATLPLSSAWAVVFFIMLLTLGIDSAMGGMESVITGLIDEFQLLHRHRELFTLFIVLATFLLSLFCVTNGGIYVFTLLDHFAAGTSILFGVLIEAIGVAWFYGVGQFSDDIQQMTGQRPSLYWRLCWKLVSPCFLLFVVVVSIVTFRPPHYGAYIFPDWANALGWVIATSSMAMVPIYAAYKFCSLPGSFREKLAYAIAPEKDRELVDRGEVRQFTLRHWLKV
Chain of Estrogen receptor beta (Homo sapiens) (Q92731 whole entry, looked up, the tested form may be a part): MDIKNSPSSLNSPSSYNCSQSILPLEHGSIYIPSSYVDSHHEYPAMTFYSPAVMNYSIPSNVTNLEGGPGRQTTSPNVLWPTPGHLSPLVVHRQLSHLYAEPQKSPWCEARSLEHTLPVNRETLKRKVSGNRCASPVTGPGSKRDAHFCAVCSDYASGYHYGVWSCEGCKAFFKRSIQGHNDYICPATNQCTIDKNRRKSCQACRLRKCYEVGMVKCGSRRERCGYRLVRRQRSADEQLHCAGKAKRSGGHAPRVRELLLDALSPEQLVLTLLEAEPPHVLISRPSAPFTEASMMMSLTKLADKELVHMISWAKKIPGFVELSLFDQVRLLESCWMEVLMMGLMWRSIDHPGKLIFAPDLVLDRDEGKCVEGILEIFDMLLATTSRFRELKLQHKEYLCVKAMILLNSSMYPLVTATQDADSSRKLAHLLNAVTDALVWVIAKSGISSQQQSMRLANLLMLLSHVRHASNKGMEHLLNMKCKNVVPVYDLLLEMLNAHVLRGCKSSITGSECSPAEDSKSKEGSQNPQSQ
Chain of Retinoic acid receptor RXR-alpha (Homo sapiens) (P19793 whole entry, looked up, the tested form may be a part): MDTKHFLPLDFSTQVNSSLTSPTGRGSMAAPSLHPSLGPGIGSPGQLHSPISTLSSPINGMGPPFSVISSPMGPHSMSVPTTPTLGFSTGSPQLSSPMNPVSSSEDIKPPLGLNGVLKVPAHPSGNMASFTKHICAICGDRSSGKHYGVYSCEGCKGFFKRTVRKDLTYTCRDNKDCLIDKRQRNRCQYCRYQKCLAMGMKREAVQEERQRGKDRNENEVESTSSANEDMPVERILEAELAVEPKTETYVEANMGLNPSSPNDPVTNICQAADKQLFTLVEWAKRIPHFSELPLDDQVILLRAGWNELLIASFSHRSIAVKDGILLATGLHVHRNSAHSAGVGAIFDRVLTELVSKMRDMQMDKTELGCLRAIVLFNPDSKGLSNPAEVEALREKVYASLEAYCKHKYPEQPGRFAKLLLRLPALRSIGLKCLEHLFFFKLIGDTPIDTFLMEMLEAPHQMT
Chain of Agonist Androgen Response Element (ARE), AR (gene 367) (P10275 whole entry, looked up): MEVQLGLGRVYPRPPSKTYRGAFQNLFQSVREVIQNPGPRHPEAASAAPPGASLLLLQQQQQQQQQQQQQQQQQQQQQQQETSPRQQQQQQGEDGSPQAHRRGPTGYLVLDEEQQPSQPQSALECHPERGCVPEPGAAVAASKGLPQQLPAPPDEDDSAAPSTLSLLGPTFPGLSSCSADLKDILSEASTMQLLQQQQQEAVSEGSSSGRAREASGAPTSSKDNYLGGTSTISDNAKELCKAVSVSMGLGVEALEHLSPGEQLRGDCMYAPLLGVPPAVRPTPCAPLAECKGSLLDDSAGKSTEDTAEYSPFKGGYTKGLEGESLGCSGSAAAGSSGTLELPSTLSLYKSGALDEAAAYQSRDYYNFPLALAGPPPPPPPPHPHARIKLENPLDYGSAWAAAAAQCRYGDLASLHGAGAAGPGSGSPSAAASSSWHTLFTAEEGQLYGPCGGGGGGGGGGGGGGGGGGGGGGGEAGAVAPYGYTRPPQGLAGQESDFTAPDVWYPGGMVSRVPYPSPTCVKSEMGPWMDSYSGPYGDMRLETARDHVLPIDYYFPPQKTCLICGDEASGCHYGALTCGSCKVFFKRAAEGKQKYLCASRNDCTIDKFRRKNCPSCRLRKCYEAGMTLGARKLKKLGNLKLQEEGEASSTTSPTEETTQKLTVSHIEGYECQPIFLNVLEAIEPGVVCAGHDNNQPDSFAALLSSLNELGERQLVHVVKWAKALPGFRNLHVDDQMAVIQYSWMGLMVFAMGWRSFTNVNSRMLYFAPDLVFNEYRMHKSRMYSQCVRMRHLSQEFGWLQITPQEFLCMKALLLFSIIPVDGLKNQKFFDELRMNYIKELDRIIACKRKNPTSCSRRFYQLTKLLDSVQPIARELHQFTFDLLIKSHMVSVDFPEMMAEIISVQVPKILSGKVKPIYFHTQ

CCOP(=S)(OCC)SCn1c(=O)oc2cc(Cl)ccc21
outcome [1]: inactive | outcome [2]: inactive | outcome [3]: inactive | AC50 [4]: 17.9 µM (active) | AC50 [5]: 12 µM (active) | outcome [6]: inactive | outcome [7]: inactive | outcome [8]: inactive | outcome [9]: inactive | AC50 [10]: 5 µM (active)

COP(=S)(OC)Oc1nc(Cl)c(Cl)cc1Cl
outcome [1]: inactive | outcome [2]: inactive | outcome [3]: inactive | outcome [4]: inactive | outcome [6]: inactive | outcome [7]: inactive | outcome [8]: inactive

COC(=O)C=C(C)OP(=O)(OC)OC
outcome [1]: inactive | outcome [2]: inactive | outcome [3]: inactive | outcome [4]: inactive | outcome [5]: inactive | outcome [6]: inactive | outcome [7]: inactive | outcome [8]: inactive

Fc1ccc(Oc2ccnc3cc(Cl)cc(Cl)c23)cc1
AC50 [11]: 9.77 µM (active) | outcome [1]: inactive | outcome [2]: inactive | outcome [3]: inactive | AC50 [4]: 12.6 µM (active) | AC50 [5]: 29.1 µM (active) | AC50 [6]: 28.3 µM (active) | outcome [6]: inactive | AC50 [7]: 70.8 µM (active) and 65.4 µM (active) | outcome [8]: inactive

CC(C)C1(C)N=C(c2nc3ccccc3cc2C(=O)O)NC1=O (configuration not stated)
outcome [1]: inactive | outcome [2]: inactive | outcome [3]: inactive | outcome [4]: inactive | outcome [5]: inactive | outcome [6]: inactive | outcome [7]: inactive | outcome [8]: inactive

N#Cc1cc(Br)c(O)c(Br)c1
outcome [2]: inactive | outcome [3]: inactive | outcome [8]: inactive

OC(c1ccc(Cl)cc1)(c1cncnc1)c1ccccc1Cl (configuration not stated)
AC50 [11]: 0.944 µM (active) | outcome [1]: inactive | AC50 [2]: 12.1 µM (active) | outcome [3]: inactive | outcome [7]: inactive | outcome [8]: inactive | outcome [12]: inactive

CCc1nn(C)c(C(=O)NCc2ccc(C(C)(C)C)cc2)c1Cl
AC50 [11]: 6.22 µM (active) | outcome [1]: inactive | outcome [2]: inactive | outcome [3]: inactive | AC50 [4]: 0.578 µM (active) | AC50 [7]: 11.6 µM (active) | outcome [8]: inactive

CCOc1cc(Oc2ccc(C(F)(F)F)cc2Cl)ccc1[N+](=O)[O-]
AC50 [11]: 6.37 µM (active) | outcome [1]: inactive | outcome [2]: inactive | outcome [3]: inactive | outcome [4]: inactive | outcome [5]: inactive | outcome [7]: inactive | outcome [8]: inactive | outcome [9]: inactive | outcome [10]: inactive

C=CCC1=C(C)[C@@H](OC(=O)[C@@H]2[C@@H](C=C(C)C)C2(C)C)CC1=O
AC50 [11]: 18.6 µM (active) | outcome [2]: inactive | outcome [3]: inactive | AC50 [4]: 16.6 µM (active) | AC50 [5]: 50 µM (active) | AC50 [6]: 31.5 µM (active) | outcome [6]: inactive | AC50 [7]: 80.6 µM (active) | outcome [7]: inactive | outcome [8]: inactive

O=C(O)c1nc(Cl)ccc1Cl
outcome [2]: inactive | outcome [3]: inactive | outcome [6]: inactive | outcome [7]: inactive | outcome [12]: inactive

CS/C(C)=N/OC(=O)N(C)SN(C)C(=O)O/N=C(\C)SC
outcome [13]: inactive | outcome [1]: inactive | AC50 [2]: 93.3 µM (active) | outcome [3]: inactive | outcome [5]: inactive | outcome [8]: inactive

CN(C)C(=S)SSC(=S)N(C)C
outcome [13]: inactive | outcome [1]: inactive | AC50 [2]: 83.4 µM (active) | AC50 [3]: 90.7 µM (active) | outcome [4]: inactive | outcome [8]: inactive

CC(C)(C)c1ccc(CSc2cnn(C(C)(C)C)c(=O)c2Cl)cc1
outcome [1]: inactive | outcome [2]: inactive | outcome [3]: inactive | AC50 [4]: 5.14 µM (active) | outcome [5]: inactive | outcome [6]: inactive | outcome [7]: inactive | outcome [8]: inactive

COC(=O)C(C)Oc1ccc(Oc2ccc(Cl)cc2Cl)cc1 (configuration not stated)
AC50 [11]: 14.2 µM (active) | outcome [11]: inactive | outcome [1]: inactive | AC50 [4]: 66.2 µM (active) | outcome [5]: inactive | outcome [6]: inactive | outcome [8]: inactive
